Consider 16 molecules from PubChem BioAssay (Tox21).

“And” between values parts separate entries of the source, which are not always exact repeats. Equal values may be shown once. Records with an inconclusive call do not appear. Some structures have more than one record in an assay (separate samples or runs), and their calls can disagree. The source made the active and inactive calls. Calls follow the shape of the dose curve; as a rule, active = well fitted curve in the direction sought with a large enough effect in the repeat runs; inconclusive = weak or mixed curves; inactive = no such curve, though single readings can be large; an effect the other way counts as inactive or inconclusive.

Assay [1] can be described thus: Human pregnane X receptor (PXR) small molecule agonists, qHTS cell viability counter screen (AID 1346977). Also: nearly all actives have a fitted effect of over 50% in size. Also: potency is read from the fitted curve at half-maximal effect. In outline: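 In each well, the PXR reporter HepG2 line was checked for viability: CellTiter-Fluor reagent added 23hr post-dosing, fluorescence read after 1hr incubation at 37C.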
Background: In qHTS, concentration-response curves come from the screen itself.

Assay [2] is described as follows: Caspase-3/7 induction in HepG2 cells by small molecules, qHTS assay (AID 1346978). Also: nearly all actives have a fitted effect of over 15% in size. Also: potency is read from the fitted curve at half-maximal effect. In outline: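 Wild-type HepG2 cells, 2,000/well, settled 5 hr at 37 C and 5% CO2, then compound-treated for 17 hr; caspase-3/7 activity read by luminescent Caspase-Glo 3/7 after 30 min at room temperature.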
Assay [3] in a line: Caspase-3/7 induction in CHO-K1 cells by small molecules, qHTS cell viability counter screen (AID 1346979). Also: nearly all actives have a fitted effect of over 35% in size. Also: potency is read from the fitted curve at half-maximal effect. The procedure, abridged: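 Following a 5hr settling period, CHO-K1 cells at 1,500 per well received DMSO-dissolved compounds. Cell viability was quantified 16hr later by CellTiter-Fluor fluorescence, measured after 1hr with reagent at 37C.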
Assay [4] can be described thus: Caspase-3/7 induction in CHO-K1 cells by small molecules, qHTS assay (AID 1346980). Also: nearly all actives have a fitted effect of over 15% in size. The procedure, abridged: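 Wild-type CHO-K1 cells exposed to compounds for 17hr at 37 C, 5% CO2. Caspase-3/7 activity then measured by Caspase-Glo 3/7 luminescence after 30min at room temperature.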
A short description of assay [5]: Caspase-3/7 induction in HepG2 cells by small molecules, qHTS cell viability counter screen (AID 1346981). Also: series mostly up to about 92 µM; nearly all actives have a fitted effect of over 30% in size. The procedure, abridged:
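Steps: seed 2,000 HepG2 cells per well; incubate 5 hr at 37 C; pin-add compounds in DMSO; incubate 16 hr; add CellTiter-Fluor; after 1 hr at 37 C and 5% CO2, read fluorescence.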

Assay [6] addresses Nuclear receptor subfamily 1 group I member 2 (Homo sapiens) (UniProt O75469). The experiment in a line: Human pregnane X receptor (PXR) small molecule agonists, qHTS assay (AID 1346982). Also: nearly all actives have a fitted effect of over 35% in size. Also: potency is read from the fitted curve at half-maximal effect. The procedure, abridged: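 Agonist mode qHTS: PXR-Luc HepG2 cells plated 5 hr before DMSO-dissolved compounds were pinned in, cultured 24 hr at 37 C, 5% CO2; ONE-Glo luminescence readout.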
The target of assay [7] is Cytochrome P450 2D6 (Homo sapiens) (UniProt P10635). The assay is described as follows: Cytochrome P450 Family 2 Subfamily D Member 6 (CYP2D6) small molecule antagonists: luciferase reporter qHTS assay (AID 1671196). Also: nearly all actives have a fitted effect of over 50% in size. Also: potency is read from the fitted curve at half-maximal effect. The procedure, abridged:
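P450-Glo format: CYP2D6 converts a proluciferin substrate to luciferin in an NADPH-driven reaction lasting 1 h at room temperature. Light output, proportional to CYP2D6 activity, reflects interference by test chemicals.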

For assay [8], the target named is Cytochrome P450 2C19 (Homo sapiens) (UniProt P33261). The assay is described as follows: Cytochrome P450 Family 2 Subfamily C Member 19 (CYP2C19) small molecule antagonists: luciferase reporter qHTS assay (AID 1671197). Also: nearly all actives have a fitted effect of over 65% in size. Also: potency is read from the fitted curve at half-maximal effect. The procedure, abridged: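 P450-Glo CYP2C19 screening system; proluciferin substrate; DMSO compound stocks; 10 min RT preincubation; NADPH regeneration, 1 h at 37C; luciferin detection reagent, 20 min RT; luminescence as RLU.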

Assay [9] addresses Cytochrome P450 2C9 (Homo sapiens) (UniProt P11712). The assay is described as follows: Cytochrome P450 Family 2 Subfamily C Member 9 (CYP2C9) small molecule antagonists: luciferase reporter qHTS assay (AID 1671198). Also: nearly all actives have a fitted effect of over 50% in size. Also: potency is read from the fitted curve at half-maximal effect. The procedure, abridged:
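P450-Glo proluciferin substrate with CYP2C9 enzyme; 10 min RT preincubation, then NADPH regeneration 1 h at 37C; luciferin detection reagent 20 min RT, luminescence in relative luminescence units.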
On the technique in general: In a reporter assay the amount or activity of a reporter protein is the signal.

For assay [10], the target named is Cytochrome P450 1A2 (Homo sapiens) (UniProt P05177). The experiment in a line: Cytochrome P450 Family 1 Subfamily A Member 2 (CYP1A2) small molecule antagonists: luciferase reporter qHTS assay (AID 1671199). Also: nearly all actives have a fitted effect of over 50% in size. Also: potency is read from the fitted curve at half-maximal effect. The procedure, abridged: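 Inhibition of CYP1A2 conversion of proluciferin to luciferin, detected by luminescence. Reaction run 1 h at room temperature with NADPH regeneration after brief compound preincubation.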

Assay [11] concerns the target Voltage-gated inwardly rectifying potassium channel KCNH2 (Homo sapiens) (UniProt Q12809). The assay is described as follows: Human Ether-a-go-go-Related Gene (hERG) channel small molecule antagonists: fluorescence cell-based qHTS assay (AID 1671200). The procedure, abridged:
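In this thallium-flux screen, overnight-cultured U2OS cells bearing the channel are dye-loaded in darkness for an hour, rested 10 min at room temperature, and then monitored kinetically at 480/540 nm for two minutes post-stimulus.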

Assay [12] addresses Cytochrome P450 3A4 (Homo sapiens) (UniProt P08684). The assay is described as follows: Cytochrome P450 Family 3 Subfamily A Member 4 (CYP3A4) small molecule antagonists: luciferase reporter qHTS assay (AID 1671201). Also: nearly all actives have a fitted effect of over 50% in size. Also: potency is read from the fitted curve at half-maximal effect. In outline: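 CYP3A4 activity was followed with a P450-Glo proluciferin substrate. Test compounds in DMSO were preincubated 10 min; NADPH regeneration then ran 1 h, and light output was read 20 min after detection reagent.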

Sequence of Nuclear receptor subfamily 1 group I member 2 (Homo sapiens) (O75469 whole entry, looked up): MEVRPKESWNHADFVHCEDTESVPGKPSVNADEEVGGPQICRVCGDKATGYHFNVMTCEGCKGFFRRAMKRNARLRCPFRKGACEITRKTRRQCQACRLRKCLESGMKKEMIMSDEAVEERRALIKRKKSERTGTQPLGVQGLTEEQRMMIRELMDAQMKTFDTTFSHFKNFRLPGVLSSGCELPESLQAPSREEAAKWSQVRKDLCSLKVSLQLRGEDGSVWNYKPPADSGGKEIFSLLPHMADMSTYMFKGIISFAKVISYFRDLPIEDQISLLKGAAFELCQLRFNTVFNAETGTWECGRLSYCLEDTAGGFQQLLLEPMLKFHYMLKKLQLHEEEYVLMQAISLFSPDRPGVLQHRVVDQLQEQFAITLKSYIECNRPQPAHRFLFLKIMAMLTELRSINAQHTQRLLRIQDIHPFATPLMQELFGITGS
Sequence of Cytochrome P450 2D6 (Homo sapiens) (P10635 whole entry, looked up): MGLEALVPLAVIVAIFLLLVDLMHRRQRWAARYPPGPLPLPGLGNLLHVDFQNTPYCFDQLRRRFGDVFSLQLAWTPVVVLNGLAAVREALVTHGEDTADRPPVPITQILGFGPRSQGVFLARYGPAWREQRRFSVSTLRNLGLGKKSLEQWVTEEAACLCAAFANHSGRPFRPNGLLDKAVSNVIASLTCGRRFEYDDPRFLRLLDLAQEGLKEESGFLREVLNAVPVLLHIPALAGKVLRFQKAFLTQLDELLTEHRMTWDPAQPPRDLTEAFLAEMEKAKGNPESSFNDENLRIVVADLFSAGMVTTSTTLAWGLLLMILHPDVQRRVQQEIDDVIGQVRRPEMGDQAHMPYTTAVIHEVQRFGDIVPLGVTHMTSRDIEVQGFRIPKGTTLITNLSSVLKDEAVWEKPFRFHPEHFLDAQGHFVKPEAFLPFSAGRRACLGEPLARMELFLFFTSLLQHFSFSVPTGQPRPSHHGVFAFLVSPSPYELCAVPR
Sequence of Cytochrome P450 2C9 (Homo sapiens) (P11712 whole entry, looked up): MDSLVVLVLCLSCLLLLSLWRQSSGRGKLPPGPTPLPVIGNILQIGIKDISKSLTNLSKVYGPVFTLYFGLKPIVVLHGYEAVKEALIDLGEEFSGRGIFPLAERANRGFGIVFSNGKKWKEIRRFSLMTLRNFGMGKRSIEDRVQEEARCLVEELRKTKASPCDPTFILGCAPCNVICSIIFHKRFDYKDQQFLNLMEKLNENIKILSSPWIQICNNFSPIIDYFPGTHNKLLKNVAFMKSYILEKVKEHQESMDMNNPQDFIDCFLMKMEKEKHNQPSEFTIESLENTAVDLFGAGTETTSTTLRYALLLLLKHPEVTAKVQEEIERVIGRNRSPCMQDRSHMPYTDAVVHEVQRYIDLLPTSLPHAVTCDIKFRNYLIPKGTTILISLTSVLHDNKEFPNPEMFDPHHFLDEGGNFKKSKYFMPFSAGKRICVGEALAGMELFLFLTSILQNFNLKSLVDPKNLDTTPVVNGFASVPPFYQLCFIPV
Sequence of Cytochrome P450 3A4 (Homo sapiens) (P08684 whole entry, looked up): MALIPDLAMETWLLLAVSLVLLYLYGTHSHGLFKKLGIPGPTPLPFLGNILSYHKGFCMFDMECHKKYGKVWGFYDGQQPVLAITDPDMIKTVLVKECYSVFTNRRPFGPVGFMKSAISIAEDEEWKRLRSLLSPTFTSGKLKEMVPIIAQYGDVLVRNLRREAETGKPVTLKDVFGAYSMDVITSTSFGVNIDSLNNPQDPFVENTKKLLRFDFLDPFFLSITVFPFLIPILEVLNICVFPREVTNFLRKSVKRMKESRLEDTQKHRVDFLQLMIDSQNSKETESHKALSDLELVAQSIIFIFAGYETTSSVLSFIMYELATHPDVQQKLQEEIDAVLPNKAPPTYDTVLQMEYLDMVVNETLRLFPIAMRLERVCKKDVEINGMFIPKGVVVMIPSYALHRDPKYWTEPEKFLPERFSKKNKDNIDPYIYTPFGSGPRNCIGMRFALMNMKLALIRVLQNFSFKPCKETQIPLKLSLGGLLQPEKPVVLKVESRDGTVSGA
Sequence of Voltage-gated inwardly rectifying potassium channel KCNH2 (Homo sapiens) (Q12809 whole entry, looked up): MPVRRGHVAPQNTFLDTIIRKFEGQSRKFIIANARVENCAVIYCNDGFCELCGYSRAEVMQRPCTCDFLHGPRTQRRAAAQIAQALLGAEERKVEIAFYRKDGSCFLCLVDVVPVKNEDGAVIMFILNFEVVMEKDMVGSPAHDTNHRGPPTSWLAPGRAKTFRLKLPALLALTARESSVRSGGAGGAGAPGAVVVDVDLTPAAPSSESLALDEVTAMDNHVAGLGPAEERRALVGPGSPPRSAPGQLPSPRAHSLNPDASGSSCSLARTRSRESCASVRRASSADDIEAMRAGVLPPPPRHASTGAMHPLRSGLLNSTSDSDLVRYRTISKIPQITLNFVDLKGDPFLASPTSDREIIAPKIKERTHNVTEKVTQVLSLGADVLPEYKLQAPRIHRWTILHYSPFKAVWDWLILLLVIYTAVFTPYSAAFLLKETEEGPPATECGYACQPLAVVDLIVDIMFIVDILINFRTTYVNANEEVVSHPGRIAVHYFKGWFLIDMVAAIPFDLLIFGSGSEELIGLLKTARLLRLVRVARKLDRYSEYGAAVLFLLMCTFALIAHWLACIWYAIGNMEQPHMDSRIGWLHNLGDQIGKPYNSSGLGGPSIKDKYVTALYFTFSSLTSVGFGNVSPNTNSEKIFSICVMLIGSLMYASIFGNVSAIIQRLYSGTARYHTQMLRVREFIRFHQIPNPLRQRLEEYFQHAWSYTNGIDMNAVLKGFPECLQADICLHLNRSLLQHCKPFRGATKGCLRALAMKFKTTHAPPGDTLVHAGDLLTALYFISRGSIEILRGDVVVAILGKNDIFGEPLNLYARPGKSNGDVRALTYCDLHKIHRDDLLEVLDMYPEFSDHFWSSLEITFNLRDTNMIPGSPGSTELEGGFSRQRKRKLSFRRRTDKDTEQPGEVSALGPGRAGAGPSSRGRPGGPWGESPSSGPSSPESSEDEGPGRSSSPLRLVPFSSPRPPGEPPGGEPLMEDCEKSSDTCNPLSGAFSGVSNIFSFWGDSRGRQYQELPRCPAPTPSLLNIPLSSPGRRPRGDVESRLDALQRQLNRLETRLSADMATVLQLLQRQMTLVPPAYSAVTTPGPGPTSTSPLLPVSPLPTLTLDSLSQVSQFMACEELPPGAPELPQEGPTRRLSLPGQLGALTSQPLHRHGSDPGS
Sequence of Cytochrome P450 1A2 (Homo sapiens) (P05177 whole entry, looked up): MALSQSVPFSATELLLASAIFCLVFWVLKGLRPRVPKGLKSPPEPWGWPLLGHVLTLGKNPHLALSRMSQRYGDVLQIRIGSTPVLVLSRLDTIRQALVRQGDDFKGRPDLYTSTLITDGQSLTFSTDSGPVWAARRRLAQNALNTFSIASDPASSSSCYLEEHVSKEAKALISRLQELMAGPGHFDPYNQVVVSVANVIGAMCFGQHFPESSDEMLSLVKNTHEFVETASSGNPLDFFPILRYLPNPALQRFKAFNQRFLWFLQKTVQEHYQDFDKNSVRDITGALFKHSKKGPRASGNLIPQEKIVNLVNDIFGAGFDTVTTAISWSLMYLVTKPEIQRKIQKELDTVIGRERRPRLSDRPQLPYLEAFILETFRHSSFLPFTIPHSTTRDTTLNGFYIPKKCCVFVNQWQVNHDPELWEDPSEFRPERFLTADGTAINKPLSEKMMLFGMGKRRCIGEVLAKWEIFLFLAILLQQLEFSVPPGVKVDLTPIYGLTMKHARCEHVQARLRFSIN
Sequence of Cytochrome P450 2C19 (Homo sapiens) (P33261 whole entry, looked up): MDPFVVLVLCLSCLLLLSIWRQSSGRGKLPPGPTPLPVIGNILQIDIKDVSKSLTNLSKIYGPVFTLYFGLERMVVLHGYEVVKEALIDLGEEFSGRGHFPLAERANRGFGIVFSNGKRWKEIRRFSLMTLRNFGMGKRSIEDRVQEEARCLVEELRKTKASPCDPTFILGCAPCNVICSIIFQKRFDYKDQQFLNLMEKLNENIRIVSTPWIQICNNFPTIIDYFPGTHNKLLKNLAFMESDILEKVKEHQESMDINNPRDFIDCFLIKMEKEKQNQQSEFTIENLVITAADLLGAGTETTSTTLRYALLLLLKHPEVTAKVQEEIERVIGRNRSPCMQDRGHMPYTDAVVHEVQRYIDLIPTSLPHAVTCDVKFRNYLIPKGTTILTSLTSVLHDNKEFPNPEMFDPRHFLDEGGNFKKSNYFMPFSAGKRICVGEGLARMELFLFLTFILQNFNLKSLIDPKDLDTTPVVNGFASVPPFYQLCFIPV

For the molecule `Cc1ccc2c(n1)Oc1ccc(C(C)C(=O)OCC(=O)N(C)C)cc1C2` (stereo not drawn), the Potency entry in assay [1], in assay [2], in [3], in [4], in assay [5] and in assay [10] was “inactive” each time. Also, the Potency result in assay [11] and in [12] was “inactive” throughout. In addition, the Potency in [6] was 21.1 µM (active) and 11.9 µM (active); in assay [7] it was 38.9 µM (active); in assay [8], 17.4 µM (active); in assay [9], 21.9 µM (active).

Regarding `CCC(C)(O)CCCC(C)C` (stereo not drawn), the Potency result in assay [1], in assay [2], in [3], in assay [4], in assay [5] and in assay [6] was “inactive” throughout. Moreover, the Potency entry in [7], in assay [8], in assay [9], in assay [10], in assay [11] and in assay [12] was “inactive” each time.

Regarding `c1ccc(Nc2ccccc2)cc1`, the Potency result in assay [1], in [2], in [3], in assay [4], in [5] and in assay [7] was “inactive” each time. Moreover, the Potency entry in assay [11] was “inactive”. Moreover, the Potency was 61.1 µM (active) and inactive in assay [6]; 35.6 µM (active) and 39.9 µM (active) in assay [9]; 35.6 µM (active) in [10]; 3.17 µM (active) and inactive in assay [12].

As for `O=CCc1ccccc1`, the Potency result in assay [1], in assay [2], in assay [3], in assay [4], in [5] and in assay [6] was “inactive” throughout. For the same molecule, the Potency result in [7], in assay [11] and in assay [12] was “inactive” each time. The Potency is 19.9 µM (active) and 5.64 µM (active) in assay [8]; 25 µM (active) and 5.03 µM (active) in assay [9]; 39.9 µM (active) in [10].

Consider `c1ccc2c(c1)Oc1ccccc1S2`, for which the Potency result in assay [1], in assay [2], in [3], in assay [4], in assay [5] and in [6] was “inactive” in each case. The Potency result in [7] and in [12] was “inactive” in each case. Also, the Potency result in assay [8] is “inactive and 71 µM (active)”; in [10] it was 12.8 µM (active) and 8.94 µM (active).

Take `C=C(C)C(=O)OCCOC(=O)C(=C)C`: the Potency result in assay [1], in [2], in assay [3], in assay [4], in assay [5] and in [6] was “inactive” each time. Further, the Potency result in assay [7], in assay [9], in [11] and in assay [12] was “inactive” in each case. Further, the Potency entry in assay [10] is “inactive and 35.6 µM (active)”.

In the case of `Cc1cccc([N+](=O)[O-])c1C`, the Potency result in [1], in assay [2], in [3], in assay [4], in assay [5] and in assay [6] was “inactive” throughout. For the same molecule, the Potency result in assay [7], in [9], in assay [10], in [11] and in [12] was “inactive” each time.

`C=CC(C)(CCC=C(C)C)OC(C)=O` (stereo not drawn): the Potency result in assay [1], in [2], in assay [3], in assay [4], in assay [5] and in assay [6] was “inactive” each time. Moreover, the Potency result in assay [7], in assay [10] and in assay [11] was “inactive” throughout. Besides, the Potency entry was “inactive and 17.8 µM (active)” in assay [8]; “inactive and 35.6 µM (active)” in assay [9]; “inactive and 28.3 µM (active)” in [12].

As to `CCC(C)c1ccccc1O` (stereo not drawn), the Potency entry in assay [1], in assay [2], in [3], in assay [4], in assay [5] and in assay [6] was “inactive” each time. Further, the Potency entry in assay [7], in assay [8], in [11] and in assay [12] was “inactive” throughout.

As to `COc1c(Cl)c(Cl)c(Cl)c(Cl)c1Cl`, the Potency result in [1], in assay [2], in assay [3], in assay [4], in assay [5] and in assay [6] was “inactive” throughout. Also, the Potency entry in [7], in [9], in [11] and in assay [12] was “inactive” each time. Moreover, the Potency in [10] was 28.4 µM (active) and 5.03 µM (active).

Regarding `CN(C)CCC=C1c2ccccc2CCc2ccccc21`, the Potency in assay [1] was 44.7 µM (active) and 48.6 µM (active) and 26.6 µM (active); in [2], 68.6 µM (active) and inactive; in assay [3], 61.1 µM (active); in [6], 19.3 µM (active) and inactive; in assay [7] it was 2.52 µM (active) and 5.64 µM (active) and 5.49 µM (active). For the same molecule, the Potency entry in assay [4], in [5], in assay [9], in [10] and in assay [12] was “inactive” each time.

Turning to `COC(=O)c1ccccc1`, the Potency result in [1], in assay [2], in [3], in [4], in [5] and in assay [6] was “inactive” throughout. The Potency result in assay [7], in assay [9], in assay [10], in assay [11] and in assay [12] was “inactive” each time.

As for `CCCCC/C=C/C=C/C=O`, the Potency entry in assay [1], in assay [2], in assay [4], in assay [5] and in assay [11] was “inactive” throughout. The Potency result in assay [3] was “inactive and 61.1 µM (active)”; in assay [6] it was “inactive and 61.1 µM (active)”; in [7] it was “inactive and 35.6 µM (active)”; in [8], 31.4 µM (active) and 39.9 µM (active); in assay [9], 35.6 µM (active); in assay [10], “inactive and 71 µM (active)”. Besides, the Potency entry in assay [12] is “inactive and 39.9 µM (active)”.

As for `CCCCC(CC)COP(=O)(OCC(CC)CCCC)OCC(CC)CCCC` (stereo not drawn), the Potency result in assay [1], in assay [2], in assay [3], in [4], in assay [5] and in [7] was “inactive” throughout. The Potency entry in assay [9], in [10] and in assay [11] was “inactive” throughout. Besides, the Potency result in assay [6] was “inactive and 4.86 µM (active)”; in [8], “inactive and 71 µM (active)”; in assay [12] it was “inactive and 5.64 µM (active)”.

`C/C=C/C(=O)O`: the Potency result in [1], in assay [2], in [3], in assay [4], in assay [5] and in [6] was “inactive” each time. For the same molecule, the Potency result in assay [7], in assay [9], in assay [10], in assay [11] and in [12] was “inactive” throughout.

On to `Nc1ccc(Cl)cc1Cl`, for which the Potency result in assay [1], in assay [2], in assay [3], in assay [4], in assay [5] and in [6] was “inactive” each time. Further, the Potency entry in assay [7], in assay [9] and in assay [11] was “inactive” in each case. Also, in assay [10], the Potency was 31.4 µM (active) and 39.9 µM (active).
